# Laboratory results reported in PubChem BioAssay AID1259415 (National Center for Advancing Translational Sciences (NCATS), 2018).
# The campaign covered roughly 410,000 compounds. About 18,000 (4.4%) were called active. Roughly 7% stayed inconclusive and do not appear here. Many of the other results were omitted from the sample, so actives are more common in it than they were. Values without a mark were called inactive. No stated cut-off is given here; in the data, active means activity change below about -60%; inconclusive means no clear call, values can overlap the other calls; inactive means above about -39%.
# Test: qHTS Assay for inhibitors of the human cytomegalovirus (HCMV)
# Details: HFF cells, HCMV-luciferase reporter, 72 h; at 57.5 µM; active compounds read low
# Outline: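 Screen run at 2 compound doses on HFFs infected with reporter HCMV, MOI 1 PFU/cell. Luciferase activity from cell lysates at 72 h post infection gave inhibition relative to buffer-only and Salinomycin wells.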
# On the % scale 0 is the no-effect control and ±100 the full control effect.
row,Compound,"activity change, negative = inhibition"
1,CCN(CCCNC(=O)Cn1ncc2c3ccccc3n(C)c2c1=O)Cc1ccccc1,-7.87%
2,Cc1cc(OCC(=O)Nc2ncn[nH]2)c(C)c(C)c1Br,1.07%
3,COc1cccc(C(CC(=O)NCCN2CCOCC2)NS(=O)(=O)c2ccc(C)cc2)c1OC (centres undefined),-35.5%
4,O=C(/C=C/c1ccccc1)N1CCN(Cc2cc(=O)n3nc(-c4ccccc4F)sc3n2)CC1,34.4%
5,CC(=O)c1ccc(N2CCN(C3C(=O)c4ccccc4N3C(C)=O)CC2)cc1 (centres undefined),0%
6,COc1cc(-n2c(C)nc3cc(C(=O)NCc4ccco4)ccc32)cc(OC)c1OC,17.2%
7,Cc1ccccc1Cn1nc(C)c(NC(=O)C(F)(F)F)c1C,-69.7% (active)
8,COc1ccccc1CNC(=O)c1ccc(CS(=O)c2ccccc2Cl)o1 (centres undefined),9.25%
9,Cc1ccc2c(=O)c(C(=O)c3ccc(F)cc3)cn(CC(=O)NC3CCCCC3)c2n1,6.71%
10,CC(=O)OC1CCC2(C)C(=CCC3C4CC(=O)N(O)C(=O)C4(C)CCC32)C1 (centres undefined),17.9%
11,Cn1c(-c2ccccc2)c[n+]2c1CCCCC2,-28.9%
12,O=C(CCSCc1cccc(F)c1)NCc1ccccc1,-2.8%
13,Cc1cc(C)cc(NC(=O)Cn2c(=O)c3ccccc3n3nncc23)c1,2.01%
14,Cc1cc(NC(=O)CN2C(=O)NC(CC(C)C)C2=O)no1 (centres undefined),3.09%
15,O=C(CCNC(=O)c1ccccc1)NN=Cc1ccc(Br)o1,-13.4%
16,O=C(CCC(=O)N/N=C/c1ccc(Br)o1)N/N=C/c1ccc(Br)o1,-61.8% (active)
17,O=C(CCCCn1c(=O)c2ccccc2n(CC(=O)Nc2cccc(C(F)(F)F)c2)c1=O)NCc1ccc2c(c1)OCO2,-22.6%
18,Cn1nnnc1SCC(=O)Nc1cccc(S(=O)(=O)N2CCCCC2)c1,-105% (active)
19,COC(=O)C1CCN(C(=O)c2ccc3oc(Cc4ccc(Cl)cc4)nc3c2)CC1,8.67%
20,O=C(NCc1ccncc1)c1ccc(NS(=O)(=O)c2cccc([N+](=O)[O-])c2)cc1,-29%
21,CCOc1ccc(C(=O)NCC(=O)N2CCCCCCC2)cc1OCC,-11.3%
22,CC(=O)Nc1ccc(NC(=O)CSc2nnc(C3CC3)n2-c2ccccc2)cc1,0%
23,O=C(COC(=O)c1ccccc1C(=O)N1CCN(c2ccccc2)CC1)NCc1ccccc1,-62.6% (active)
24,CCCN1CCN(CCCNC(=O)c2ccc3nc(Cc4ccccc4)oc3c2)CC1,8.36%
